The record followed here is PubChem BioAssay (NCATS).

Inconclusive results are not listed. Activity calls are given as the source filed them. Unless noted, calls come from the whole dose curve; as a rule, active = well fitted curve in the direction sought with a large enough effect; inconclusive = small, poorly fitted or top-dose-only effect, or another doubt; inactive = no such curve, though single readings can be large; an effect the other way counts as inactive or inconclusive.
% is set by controls: 0 for no effect and ±100 for the full control effect.

Chain of Cytochrome P450 2C9 (Homo sapiens) (P11712 whole entry, looked up): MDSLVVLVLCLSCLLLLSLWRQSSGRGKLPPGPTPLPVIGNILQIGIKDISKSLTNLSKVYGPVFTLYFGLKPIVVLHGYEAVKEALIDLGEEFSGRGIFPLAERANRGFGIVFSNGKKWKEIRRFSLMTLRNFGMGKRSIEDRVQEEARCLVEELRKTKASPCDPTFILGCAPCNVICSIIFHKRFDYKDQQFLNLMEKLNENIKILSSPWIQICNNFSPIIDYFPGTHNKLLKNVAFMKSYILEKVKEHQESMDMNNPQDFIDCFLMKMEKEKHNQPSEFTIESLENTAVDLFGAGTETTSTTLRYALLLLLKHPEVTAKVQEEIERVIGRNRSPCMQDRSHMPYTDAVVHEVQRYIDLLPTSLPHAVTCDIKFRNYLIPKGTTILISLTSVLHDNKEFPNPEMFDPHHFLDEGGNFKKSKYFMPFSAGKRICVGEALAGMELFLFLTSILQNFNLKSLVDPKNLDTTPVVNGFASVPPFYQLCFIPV

System in the first assay: not listed separately
The assay is described as follows: Primary qHTS for small molecule stabilizers of the endoplasmic reticulum resident proteome: Secreted ER Calcium Modulated Protein (SERCaMP) assay (AID 1508630). Conditions: SH-SY5Y GLuc-SERCaMP (Gaussia luciferase released on ER calcium loss) secretion, thapsigargin, luminescence; series mostly up to 38.4 µM; activity change, negative = inhibition: at the top concentration. In short, it runs like this: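 The SH-SY5Y reporter protocol was run at 3 concentrations up to 38.3 uM (primary) or 11 concentrations (follow-up): 16 h compound, 100 nM thapsigargin for 4 h, then extracellular luciferase luminescence.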
For orientation: Quantitative high-throughput screening tests each substance at several concentrations.
Regarding `O=C1CCCN1CC#CCN1CCCC1`, the Potency result was “inactive”. Take `CCCCc1ccc(C(=O)O)nc1`: the “activity change, negative = inhibition” value is -8.97% (inactive). Take `COc1ccc(C(=O)c2c(C)n(CCN3CCOCC3)c3cc(I)ccc23)cc1`: the Potency entry is “inactive”.

Turning to `O=S(=O)(F)Cc1ccccc1`, the “activity change, negative = inhibition” value is 10% (inactive). The same measure, in the same setting: the result for `C[C@]12CC[C@@H]3[C@@H](CCC4=CC(=O)CC[C@@H]43)[C@@H]1CC[C@@H]2OC(=O)CCc1ccccc1` reads 33.5% (inactive). With `Clc1cnc(Oc2ccc(Oc3ncc(Cl)cc3Cl)cc2)c(Cl)c1`, the Potency entry was “inactive”. With `C[C@]12CCC3C(CC[C@H]4C[C@H](O)CC[C@]34C)C1CC[C@@H]2C(=O)CO` (stereo partly specified), the “activity change, negative = inhibition” value was -19.1% (inactive). Consider `c1ccc2sc(C3(N4CCCCC4)CCCCC3)cc2c1`, for which the Potency entry was “inactive”. In the case of `CCCN(CCC)[C@@H]1CCc2ccc(O)cc2C1`, the Potency entry was “inactive”. Turning to `NC(CP(=O)(O)O)C(=O)O` (stereo unspecified), the Potency result is “inactive”.

Turning to `O=C(Cc1ccc(Cl)c(Cl)c1)N1CCCCC1CN1CCCC1` (stereo unspecified), the Potency result is “inactive”. Consider `COc1cc(C(O)CN)ccc1O` (stereo unspecified), for which the “activity change, negative = inhibition” value was -25% (inactive). As for `NC(CCP(=O)(O)O)C(=O)O` (stereo unspecified), the Potency result is “inactive”.

As to `C#CCOC(=O)C1=CCCN(C)C1`, the Potency result is “inactive”. For `CC=C(C)C(=O)O[C@H]1C(C)=C2[C@@H]3OC(=O)[C@@](C)(O)[C@@]3(O)[C@@H](OC(=O)CCC)C[C@](C)(OC(C)=O)[C@@H]2[C@@H]1OC(=O)CCCCCCC`, the “activity change, negative = inhibition” value is 182% (inactive). As for `CC(C)Oc1cccnc1N(C)C1CCN(Cc2ccccc2)CC1`, the “activity change, negative = inhibition” value is -25% (inactive). Regarding `C[C@@]12OC(=O)[C@]1([C@@H](O)[C@@H]1C=CCCC1)NC(=O)[C@H]2CCCl`, the “activity change, negative = inhibition” value was 0% (inactive).

As to `C[C@H]([C@H](O)CCC(C)(C)O)[C@H]1CC[C@@]2(O)C3=CC(=O)[C@@H]4C[C@@H](O)[C@@H](O)C[C@]4(C)[C@@H]3CC[C@]12C`, the “activity change, negative = inhibition” value is 18.5% (inactive). For the compound `C[N+]1(C)C2CCC1CC(OC(=O)C(CO)c1ccccc1)C2` (stereo unspecified), the Potency entry is “inactive”. On to `CN[C@@H]1C[C@@H](c2ccc(Cl)c(Cl)c2)c2ccccc21`, for which the “activity change, negative = inhibition” value was 152% (inactive).

Take `NCCc1c[nH]c2ccccc12`: the Potency result was “inactive”.

For the next assay, the target named is Cytochrome P450 2D6 (Homo sapiens) (UniProt P10635). In words: Cytochrome P450 family 2 subfamily D member 6 (CYP2D6) small molecule antagonists: luciferase biochemical (cell-free) qHTS assay (AID 1645840; active = well fitted curve in the direction sought with a large enough effect in the repeat runs; an effect the other way counts as inactive or inconclusive; note: nearly all actives have a fitted effect of over 55% in size; note: potency is the fitted concentration of half-maximal effect). The following applies: P450-Glo CYP2D6 enzyme, luciferin luminescence, 1 h; series mostly up to 57.4 µM; activity change, negative = inhibition: at the top concentration. Summed up: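 P450-Glo CYP2D6 system: proluciferin substrate converted by enzyme to luciferin, read by luminescence proportional to activity. Enzyme-substrate mix with compound 10 min at room temperature, then NADPH regeneration 1 h before detection reagent.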
Chain of Cytochrome P450 2D6 (Homo sapiens) (P10635 whole entry, looked up): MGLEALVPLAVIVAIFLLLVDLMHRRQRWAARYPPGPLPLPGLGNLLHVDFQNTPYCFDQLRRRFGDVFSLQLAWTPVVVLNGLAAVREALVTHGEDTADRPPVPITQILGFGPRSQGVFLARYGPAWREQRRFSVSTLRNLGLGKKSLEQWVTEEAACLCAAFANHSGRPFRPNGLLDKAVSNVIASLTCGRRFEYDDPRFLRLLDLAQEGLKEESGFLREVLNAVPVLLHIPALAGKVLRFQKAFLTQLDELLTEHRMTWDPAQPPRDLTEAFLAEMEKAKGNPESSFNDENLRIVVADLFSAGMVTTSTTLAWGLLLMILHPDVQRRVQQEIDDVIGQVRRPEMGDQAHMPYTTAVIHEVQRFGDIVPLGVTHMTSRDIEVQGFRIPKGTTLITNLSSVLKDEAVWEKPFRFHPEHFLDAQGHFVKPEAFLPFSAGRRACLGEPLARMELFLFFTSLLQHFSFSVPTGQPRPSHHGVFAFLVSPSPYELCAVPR
On to `CCCCc1ccc(C(=O)O)nc1`, for which the “activity change, negative = inhibition” value was 2.12% (inactive). As to `Nc1ccc(N=Nc2ccccc2)cc1`, the Potency is 41.1 µM (active). Still for that read-out and setting: the result for `Nc1ccc(Cl)cc1N` reads 25.9 µM (active).

Take `O=[N+]([O-])c1c2ccccc2cc2ccccc12`: the “activity change, negative = inhibition” value is 5.56% [at 115 µM] (inactive). As for `Nc1c(Cl)c(Cl)c(Cl)c(Cl)c1Cl`, the “activity change, negative = inhibition” value was 9.39% [at 115 µM] (inactive).

A further assay has as its target Cytochrome P450 2C9 (Homo sapiens) (UniProt P11712). In words: Cytochrome P450 family 2 subfamily C member 9 (CYP2C9) small molecule antagonists: luciferase biochemical (cell-free) qHTS assay (AID 1645842; active = well fitted curve in the direction sought with a large enough effect in the repeat runs; an effect the other way counts as inactive or inconclusive; note: nearly all actives have a fitted effect of over 55% in size; note: potency is the fitted concentration of half-maximal effect). Conditions: P450-Glo CYP2C9 enzyme assay, luciferin luminescence; series mostly up to 57.4 µM; activity change, negative = inhibition: at the top concentration. Summed up: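 P450-Glo CYP2C9 system: proluciferin substrate with enzyme in mix containing 0.4% BSA, 10 min at room temperature, then NADPH regeneration solution added and incubated 1 h at 37C. Detection reagent stopped reaction; luminescence read after 20 min as RLU.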
Consider `CCCCc1ccc(C(=O)O)nc1`, for which the “activity change, negative = inhibition” value was -24.7% (inactive).

`Nc1ccc(N=Nc2ccccc2)cc1`: the Potency is 9.2 µM (active). For `Nc1ccc(Cl)cc1N`, the Potency is 23.3 µM (active).

For `O=[N+]([O-])c1c2ccccc2cc2ccccc12`, the Potency was 10.8 µM (active).

As for `Nc1c(Cl)c(Cl)c(Cl)c(Cl)c1Cl`, the “activity change, negative = inhibition” value is 47.4% [at 115 µM] (inactive).
